Results reported in PMC5836133, “The intracellular immune receptor Rx1 regulates the DNA-binding activity of a Golden2-like transcription factor”.
Whole data set: some 16,000 sequences, median “e-score” near -0.044, cut for the highest 2% near 0.38. This is one part of a sample in which the highest values are shown more often than they occur.

Biological target: T1, GST-NbGlk1(82-244) (Nicotiana benthamiana)
T1 chain: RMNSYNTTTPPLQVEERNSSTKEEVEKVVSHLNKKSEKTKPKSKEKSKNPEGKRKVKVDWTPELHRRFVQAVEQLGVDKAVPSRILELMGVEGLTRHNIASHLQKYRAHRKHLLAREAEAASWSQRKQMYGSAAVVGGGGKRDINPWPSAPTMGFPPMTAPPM
Assay: protein-binding microarray; NbGlk1 is a Golden2-like transcription factor of Nicotiana benthamiana; high values mean tight binding
Conditions: protein: recombinant; tags: GST (pTH6838); dsDNA, one strand shown

Row | Sequence | binding signal
1 | AAATCAAC | 0.349 ± 0.0103 E-score
2 | AAAGATCG | 0.278 ± 0.0495 E-score
3 | ATTCTATA | 0.284 ± 0.0791 E-score
4 | ACGCGATA | 0.252 ± 0.00347 E-score
5 | AAATCGCT | 0.295 ± 0.0508 E-score
6 | AGGGAGAT | 0.281 ± 0.00745 E-score
7 | ATTCTCCA | 0.31 ± 0.0567 E-score
8 | ATCCTAAC | 0.254 ± 0.069 E-score
9 | ATCCCCGG | 0.256 ± 0.0142 E-score
10 | CAATCTGG | 0.4139 ± 0.000981 E-score
11 | ATCCGGAC | 0.272 ± 0.0502 E-score
12 | AGATCTAC | 0.347 ± 0.0432 E-score
13 | ATATCTGC | 0.438 ± 0.0129 E-score
14 | AAGTAATC | 0.337 ± 0.0373 E-score
15 | ATAATCTG | 0.356 ± 0.0112 E-score
16 | ATCCAGGA | 0.328 ± 0.0422 E-score
17 | ACGGATTG | 0.277 ± 0.0929 E-score
18 | AAGATTGC | 0.443 ± 0.0277 E-score
19 | ATTCTTGG | 0.242 ± 0.0219 E-score
20 | ATCCCAAT | 0.201 ± 0.0789 E-score
21 | AATCCTGA | 0.399 ± 0.0138 E-score
22 | ATATAACA | 0.214 ± 0.0677 E-score
23 | CACGATTC | 0.3711 ± 0.000458 E-score
24 | ATAAAAAT | 0.292 ± 0.0292 E-score
25 | AAATCTCA | 0.444 ± 0.0165 E-score

Row | Sequence | binding signal
26 | CAATCCTG | 0.3281 ± 0.00274 E-score
27 | ATCATAAA | 0.232 ± 0.00949 E-score
28 | ATTTCCTA | 0.358 ± 0.0333 E-score
29 | AGTATCTA | 0.305 ± 0.0244 E-score
30 | AGGATTTC | 0.469 ± 0.0121 E-score
31 | AACGGATT | 0.392 ± 0.0181 E-score
32 | ATTTCACC | 0.214 ± 0.151 E-score
33 | AATCTGTC | 0.391 ± 0.00978 E-score
34 | ATATCCCA | 0.3708 ± 0.000904 E-score
35 | ACAGATAC | 0.276 ± 0.00718 E-score
36 | AAAATCTC | 0.4529 ± 0.00114 E-score
37 | AATCGTGC | 0.299 ± 0.027 E-score
38 | ATACTCCA | 0.208 ± 0.0394 E-score
39 | AGATTTGG | 0.394 ± 0.0453 E-score
40 | CAGATCTC | 0.423 ± 0.0294 E-score
41 | ATCTCTCA | 0.295 ± 0.0129 E-score
42 | CAATCGCA | 0.23 ± 0.0233 E-score
43 | ATCGTAAA | 0.239 ± 0.0266 E-score
44 | AAGCAAAT | 0.207 ± 0.0438 E-score
45 | ATATCAGG | 0.305 ± 0.00775 E-score
46 | ATCTACAC | 0.34 ± 0.0325 E-score
47 | ATATTACG | 0.331 ± 0.0353 E-score
48 | AAATCGCA | 0.3786 ± 0.00224 E-score
49 | AGATCTGA | 0.332 ± 0.0671 E-score
50 | CAAGATAC | 0.263 ± 0.0221 E-score

Row | Sequence | binding signal
51 | ATTTAAAG | 0.222 ± 0.0214 E-score
52 | ATCAGATC | 0.35 ± 0.0204 E-score
53 | AATCGAGA | 0.293 ± 0.0295 E-score
54 | ATATCCGG | 0.436 ± 0.0135 E-score
55 | AAGTATCT | 0.249 ± 0.0273 E-score
56 | AACAGATC | 0.305 ± 0.0266 E-score
57 | AATCTTTG | 0.378 ± 0.0158 E-score
58 | ATTCCGGA | 0.232 ± 0.0263 E-score
59 | ATCCAATA | 0.324 ± 0.0209 E-score
60 | ATCTTCCG | 0.316 ± 0.0643 E-score
61 | AAATCACT | 0.26 ± 0.0391 E-score
62 | ATATCTAG | 0.392 ± 0.0205 E-score
63 | ATCTCTAG | 0.294 ± 0.0244 E-score
64 | ATCCTCGA | 0.224 ± 0.0852 E-score
65 | AGATTACG | 0.484 ± 0.00516 E-score
66 | AATCTTCC | 0.361 ± 0.0433 E-score
67 | AATCTCCT | 0.4008 ± 0.00273 E-score
68 | AGCAAGAT | 0.309 ± 0.0213 E-score
69 | AATCCATC | 0.367 ± 0.0565 E-score
70 | ATCTGCGC | 0.317 ± 0.0626 E-score
71 | ATTGCTAC | 0.23 ± 0.0982 E-score
72 | ATTCTCAA | 0.329 ± 0.0151 E-score
73 | ATAATCCG | 0.337 ± 0.0347 E-score
74 | AATCTGGA | 0.452 ± 0.00746 E-score
75 | ATTCGATC | 0.207 ± 0.00438 E-score

Row | Sequence | binding signal
76 | AACTGATT | 0.296 ± 0.0177 E-score
77 | AAAACTTA | 0.223 ± 0.0511 E-score
78 | AATCGCTG | 0.234 ± 0.00581 E-score
79 | ATATATTC | 0.281 ± 0.0514 E-score
80 | ACATATCC | 0.214 ± 0.0275 E-score
81 | ATCAGTGA | 0.218 ± 0.0932 E-score
82 | ATTCTGAC | 0.242 ± 0.101 E-score
83 | ATTTCGGG | 0.27 ± 0.0618 E-score
84 | AATCGTCT | 0.277 ± 0.0759 E-score
85 | ACAATATA | 0.206 ± 0.0382 E-score
86 | ATAAAATC | 0.409 ± 0.00541 E-score
87 | AAGATACG | 0.319 ± 0.0229 E-score
88 | AGATCCCT | 0.298 ± 0.00953 E-score
89 | ATATAAGA | 0.21 ± 0.0738 E-score
90 | ATCGAGAT | 0.327 ± 0.0101 E-score
91 | CAGATATC | 0.4684 ± 0.00421 E-score
92 | AACGAGAT | 0.309 ± 0.0377 E-score
93 | AATCCAAC | 0.348 ± 0.0137 E-score
94 | CAATCTGC | 0.305 ± 0.0551 E-score
95 | AGATCACG | 0.26 ± 0.003 E-score
96 | ATATGCAA | 0.29 ± 0.0125 E-score
97 | AACCGGAT | 0.233 ± 0.0852 E-score
98 | AATCAAGG | 0.258 ± 0.0284 E-score
99 | ATCGATAC | 0.245 ± 0.0652 E-score
100 | ACGATCTC | 0.295 ± 0.0231 E-score

Row | Sequence | binding signal
101 | ATTTCGTC | 0.303 ± 0.0104 E-score
102 | ACGCGATC | 0.437 ± 0.0114 E-score
103 | ATCCGCTA | 0.353 ± 0.0323 E-score
104 | CAGATCTG | 0.38 ± 0.0481 E-score
105 | AAGAATCA | 0.3254 ± 0.00141 E-score
106 | ATTCTTGA | 0.221 ± 0.0445 E-score
107 | AACGCGAT | 0.341 ± 0.0519 E-score
108 | ATCGCAAT | 0.397 ± 0.0277 E-score
109 | AAAATCTA | 0.4582 ± 0.0038 E-score
110 | ATCTGTTC | 0.214 ± 0.0509 E-score
111 | ATATATCA | 0.276 ± 0.0382 E-score
112 | AATCCGAA | 0.406 ± 0.0054 E-score
113 | AGATATTA | 0.379 ± 0.00115 E-score
114 | ATCCTTGA | 0.218 ± 0.0175 E-score
115 | CAATCGAA | 0.202 ± 0.113 E-score
116 | ATCGCTTC | 0.206 ± 0.0242 E-score
117 | ATTTCGTG | 0.367 ± 0.0218 E-score
118 | CAATCTCG | 0.404 ± 0.00662 E-score
119 | AATCATCG | 0.225 ± 0.0433 E-score
120 | ATCGCCAC | 0.22 ± 0.062 E-score
121 | AATCGCAG | 0.224 ± 0.0787 E-score
122 | ATCTAGAT | 0.398 ± 0.0867 E-score
123 | CAGAAATC | 0.405 ± 0.0372 E-score
124 | AAGAGATT | 0.4 ± 0.035 E-score
125 | AACAAATC | 0.302 ± 0.043 E-score

Row | Sequence | binding signal
126 | ATAAATCA | 0.239 ± 0.0998 E-score
127 | CAATCAAA | 0.214 ± 0.036 E-score
128 | AATAAATC | 0.253 ± 0.0219 E-score
129 | ATTACTTA | 0.22 ± 0.00767 E-score
130 | CAGAATTC | 0.234 ± 0.013 E-score
131 | AATATCGG | 0.371 ± 0.0225 E-score
132 | AAAATCAG | 0.381 ± 0.0189 E-score
133 | AAATCACG | 0.381 ± 0.0177 E-score
134 | AAAAATAT | 0.3 ± 0.0471 E-score
135 | AATATCGA | 0.326 ± 0.0506 E-score
136 | AGATTACA | 0.477 ± 0.0126 E-score
137 | AATTCTAT | 0.22 ± 0.114 E-score
138 | ATCGTATC | 0.36 ± 0.0262 E-score
139 | AAATAATA | 0.227 ± 0.0112 E-score
140 | AGGTAAAT | 0.205 ± 0.0739 E-score
141 | AGAGATAT | 0.391 ± 0.0365 E-score
142 | ATTTGCGA | 0.294 ± 0.051 E-score
143 | AGATATCC | 0.47954 ± 0.00034 E-score
144 | AGATCCTG | 0.369 ± 0.0433 E-score
145 | ATTACGTG | 0.343 ± 0.0114 E-score
146 | ATGATATG | 0.251 ± 0.0218 E-score
147 | ACGTATAA | 0.241 ± 0.0276 E-score
148 | AATCTTAA | 0.411 ± 0.0114 E-score
149 | ATTTTACG | 0.213 ± 0.082 E-score
150 | ACAATCCC | 0.2757 ± 0.00233 E-score

Row | Sequence | binding signal
151 | ATCGTGCG | 0.234 ± 0.00703 E-score
152 | ATAGAGAT | 0.276 ± 0.0241 E-score
153 | ATCTTGTG | 0.318 ± 0.0738 E-score
154 | AATCCCAC | 0.318 ± 0.0378 E-score
155 | ATTCTGCA | 0.266 ± 0.0788 E-score
156 | ATCTTGAA | 0.286 ± 0.0202 E-score
157 | ATCCTCTA | 0.342 ± 0.0176 E-score
158 | CAATCCTC | 0.269 ± 0.0948 E-score
159 | ATTATGGA | 0.277 ± 0.0309 E-score
160 | ATTACCAC | 0.255 ± 0.0899 E-score
161 | ATACGAGA | 0.231 ± 0.0125 E-score
162 | CAGAATCA | 0.373 ± 0.00814 E-score
163 | AATCCGCA | 0.395 ± 0.0273 E-score
164 | AGATATCA | 0.434 ± 0.0219 E-score
165 | AAGATTCG | 0.41 ± 0.0145 E-score
166 | AACAGGAA | 0.207 ± 0.0723 E-score
167 | ATTTTTAC | 0.313 ± 0.0485 E-score
168 | AGATACCA | 0.204 ± 0.131 E-score
169 | AGTAATCG | 0.296 ± 0.00931 E-score
170 | AATAGATA | 0.245 ± 0.0719 E-score
171 | ATATTTGC | 0.338 ± 0.0673 E-score
172 | AATCCGGG | 0.368 ± 0.0574 E-score
173 | CAATATCC | 0.337 ± 0.0344 E-score
